The text below walks through data of the supplement of paper PMC9492666.

Structures are written as SMILES.

In experiment [1] the test system is HCC1937. The experiment in a line: relative cell viability, compound + erastin, vs DMSO (fraction of DMSO control); higher = less growth inhibition. The note with it: 72 h.
Experiment [2] concerns MDA-MB-231. The description is as above. The note with it: 72 h.
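Also: viability read by CCK-8 kit in 96-well plates, part of a combination screen pairing lipid-metabolism-targeting compounds with erastin.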

As for `CC(C)OC(=O)CCC/C=C\C[C@@H]1[C@@H](CC[C@@H](O)CCc2ccccc2)[C@H](O)C[C@@H]1O` [Latanoprost] + CCOc1ccccc1-n1c(C(C)N2CCN(C(=O)COc3ccc(Cl)cc3)CC2)nc2ccccc2c1=O [erastin], the relative cell viability in experiment [1] came to 1; in experiment [2], 0.663.

For `C[C@H](CCOc1cccc(CC(=O)O)c1)N(Cc1cccc(C(F)(F)F)c1Cl)CC(c1ccccc1)c1ccccc1` + CCOc1ccccc1-n1c(C(C)N2CCN(C(=O)COc3ccc(Cl)cc3)CC2)nc2ccccc2c1=O [erastin], the relative cell viability amounted to 0.602 in experiment [1] and 0.384 in experiment [2].

In the case of `NC(=O)c1cccc(-c2cccc(OC(=O)NC3CCCCC3)c2)c1` + CCOc1ccccc1-n1c(C(C)N2CCN(C(=O)COc3ccc(Cl)cc3)CC2)nc2ccccc2c1=O [erastin], the relative cell viability in experiment [1] was 0.756; in experiment [2], 0.568.

For `N=C(N)NCCC(=O)O` [3-Guanidinopropionic Acid] + CCOc1ccccc1-n1c(C(C)N2CCN(C(=O)COc3ccc(Cl)cc3)CC2)nc2ccccc2c1=O [erastin], the values for the relative cell viability in experiment [1] and in experiment [2] were 0.714 and 0.852, respectively.

Take `O=C(Oc1ccc([N+](=O)[O-])cc1)N1CCC(C(O)(c2ccc3c(c2)OCO3)c2ccc3c(c2)OCO3)CC1` + CCOc1ccccc1-n1c(C(C)N2CCN(C(=O)COc3ccc(Cl)cc3)CC2)nc2ccccc2c1=O [erastin]: the values for the relative cell viability in experiment [1] and in experiment [2] were 0.556 and 0.641, respectively.

Regarding `CN1c2ccccc2C(=O)Nc2cnc(Nc3ccc(N4CCC(O)CC4)cc3)nc21` + CCOc1ccccc1-n1c(C(C)N2CCN(C(=O)COc3ccc(Cl)cc3)CC2)nc2ccccc2c1=O [erastin], the relative cell viability was determined as 0.205 in experiment [1] and 0.644 in experiment [2].
